Data on 14 compounds can be found in PubChem BioAssay.

Assay [1] concerns the target Albumin (Bos taurus) (UniProt P02769). The experiment in a line: compounds binding labelled BSA control protein – biochemical, small-molecule microarray, Alexa647 label, 635/667 nm fluorescence, artefact control for SMM control protein annotation, profiling panel (AID 1118).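 Further: score merges 667 nm emission intensity and signal-to-noise per printed compound spot.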 Particulars: BSA-A647 binding, fluorescence 635 nm, higher = more signal.
Assay [2] in a line: probe aXIP binding to arrayed compounds – biochemical, NeuroSMM set, 635/667 nm fluorescence, primary screen (AID 1119).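 Further: probe is the protein aXip251-270 applied at 1 µg/mL to compound-printed slides; binding of probe to printed compounds measured as 667 nm fluorescence plus signal to noise.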 As to conditions: small-molecule microarray, higher = more signal, called active from +8 up or from −8 down.
A short description of assay [3]: probe aNOTCH3 binding on compound microarray – biochemical, small-molecule microarray, 635/667 nm fluorescence, primary screen (AID 1120).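 Further: probe is a biotin-tagged antibody raised against NOTCH3 rather than NOTCH3 protein; score merges spot fluorescence near 667 nm with spot signal to noise.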 Particulars: higher = more signal.
The nature of assay [4]: probe aNOTCH2 binding on compound microarray – biochemical, small-molecule microarray, 635/667 nm fluorescence, primary screen (AID 1121).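 Further: score merges feature fluorescence read at 667 nm with its signal to noise.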 As to conditions: higher = more signal.
In assay [5] the target is Carbonic anhydrase 2 (Homo sapiens) (UniProt P00918). The experiment in a line: compounds binding carbonic anhydrase 2 – biochemical, small-molecule microarray, Alexa647-labelled CAII, profiling panel (AID 1122). As to conditions: CAII-A647 binding fluorescence, higher = more signal.
Assay [6] can be described thus: COS7 lysate on small-molecule microarray, probe aHis, 635 nm (AID 1123).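 Further: z-score combines 667nm fluorescence intensity with signal-to-noise per printed compound spot.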 Particulars: COS7 cell lysate, fluorescence, higher = more signal.
A short description of assay [7]: probe aLAP1 signal on lysate-treated microarray – cell lysate, small-molecule microarray, COS7 lysate, primary screen (AID 1124).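 Further: lysate comes from COS7 cells expressing LAP1 and is applied at 0.3 µg/mL; score merges spot fluorescence near 667 nm with signal-to-noise over triplicate slides.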 As to conditions: probe aLAP1, fluorescence, higher = more signal.
Assay [8] deals with Sam68 (KHDRBS1). The experiment in a line: compounds binding KHDRBS1 protein – biochemical, small-molecule microarray, 635 nm fluorescence, primary screen (AID 1125).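 Further: score merges 667 nm channel intensity with signal to noise over triplicate slides.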 As to conditions: higher = more signal.
For assay [9], the system named is Chordin-like protein 2 (CHRDL2). The experiment in a line: compounds binding chordin-like 2 – biochemical, small-molecule microarray, 635 nm fluorescence, primary screen (AID 1126).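 Further: printed compound slides probed with Chrdl2 protein at 4 µg/mL for 1 h at 4 C; score merges 667 nm emission intensity with signal to noise over three replicate slides.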 Particulars: fluorescence 635 nm, higher = more signal.
Assay [10] addresses Concanavalin-A (Canavalia ensiformis) (UniProt P02866). The experiment in a line: compounds binding concanavalin A lectin – biochemical, small-molecule microarray, Alexa647 label, 635 nm, artefact control for SMM control protein annotation, primary screen (AID 1127).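 Further: z combines 667 nm emission intensity with signal-to-noise across three replicate slides.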 Particulars: ConA-A647 binding fluorescence, higher = more signal.

“And” between values parts separate entries of the source, which are not always exact repeats. Identical values can stand only once. The source made the active and inactive calls.

Concanavalin-A (Canavalia ensiformis), sequence (P02866 whole entry, looked up): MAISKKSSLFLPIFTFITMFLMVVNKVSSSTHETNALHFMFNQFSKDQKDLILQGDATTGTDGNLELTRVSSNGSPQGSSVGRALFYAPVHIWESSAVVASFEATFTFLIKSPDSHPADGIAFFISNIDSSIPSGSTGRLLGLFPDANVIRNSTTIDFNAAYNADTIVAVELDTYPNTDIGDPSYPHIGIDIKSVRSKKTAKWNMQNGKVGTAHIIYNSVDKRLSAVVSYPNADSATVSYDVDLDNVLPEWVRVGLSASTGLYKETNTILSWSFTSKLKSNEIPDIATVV
Albumin (Bos taurus), sequence (P02769 whole entry, looked up): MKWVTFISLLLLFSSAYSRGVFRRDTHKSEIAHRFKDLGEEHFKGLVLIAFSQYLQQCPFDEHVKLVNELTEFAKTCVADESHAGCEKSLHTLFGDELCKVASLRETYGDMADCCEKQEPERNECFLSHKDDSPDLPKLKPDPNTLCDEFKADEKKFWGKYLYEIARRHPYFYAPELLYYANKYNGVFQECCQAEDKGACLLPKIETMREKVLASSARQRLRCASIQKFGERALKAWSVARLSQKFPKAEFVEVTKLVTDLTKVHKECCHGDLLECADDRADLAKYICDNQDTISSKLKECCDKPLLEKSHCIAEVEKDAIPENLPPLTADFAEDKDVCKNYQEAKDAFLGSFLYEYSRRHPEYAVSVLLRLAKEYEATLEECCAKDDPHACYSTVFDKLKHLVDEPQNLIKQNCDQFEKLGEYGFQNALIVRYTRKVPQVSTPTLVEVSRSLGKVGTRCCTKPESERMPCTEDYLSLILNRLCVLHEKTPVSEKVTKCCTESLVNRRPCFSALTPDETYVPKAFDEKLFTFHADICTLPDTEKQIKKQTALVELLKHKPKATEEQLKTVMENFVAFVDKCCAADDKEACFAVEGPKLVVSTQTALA

As for `CC(C)[Si]1(C(C)C)OCc2cc(C3CC3)nc(CCc3ccccc3)c21`, the composite z-score in assay [1] was -0.367 and -0.0511; in [3], -0.0716 and -0.135; in assay [4] it was -0.155 and -0.176; in assay [5], -0.344 and 0.027; in [6] it was -0.416 and 0.368; in assay [7], -0.0371 and -0.455. For the same compound, the composite z-score in assay [8] was -0.636 and 0.47; in [9], 0.32 and 0.195; in assay [10] it was 0.211 and 0.513. Further, the composite Z-score in [2] is -0.145 (inactive) and -0.387 (inactive).
In the case of `C=CCN(CCCC)C(=O)C(c1cccs1)N(CCOCCO)C(=O)/C=C\C(=O)O` (stereo not given), the composite z-score in assay [1] was -0.717 and 0.789; in assay [3] it was -0.362 and -0.189; in [4], -0.14 and -0.115; in assay [5], 0.916 and 0.734; in assay [6] it was 0.0303 and 1.6; in assay [7], -0.672 and 0.9. The composite z-score in assay [8] is -1.2 and -0.24; in [9], -1.6 and -0.769; in [10] it was -2.03 and -0.878. In addition, the composite Z-score in [2] is -0.67 (inactive) and -0.0169 (inactive).
For `CCOC(=O)CCN1C(=O)[C@H]2[C@H]3[C@H](O)[C@H](O)CC(=NNC(=O)OCC)[C@@H]3CC[C@H]2C1=O`, the composite z-score was 0.357 in assay [1]; 0.229 in assay [3]; -0.0131 in assay [4]; -0.249 in [5]; 0.043 in [6]; 0.127 in [7]. Also, the composite z-score was 0.739 in assay [8], -0.0855 in [9] and 0.0804 in assay [10]. Also, in assay [2], the composite Z-score is -0.436 (inactive).
For the compound `CC(C)OC(=O)C=C1C[C@@H](c2ccccc2)O[C@@H](c2ccccc2)O1`, the composite z-score was 0.799 and 0.915 in assay [1]; 0.168 and 0.308 in assay [3]; -0.029 and 0.0219 in assay [4]; 0.749 and 0.727 in assay [5]; 2.74 and 1.87 in assay [6]; 0.809 and 0.779 in assay [7]. Also, the composite z-score in [8] was 1.33 and 1.3; in assay [9] it was 0.0745 and 0.626; in assay [10], 1.02 and 1.09. For the same compound, in assay [2], the composite Z-score was 0.417 (inactive) and 0.224 (inactive).
Regarding `COC(=O)[C@@]1(Cc2ccccc2)[C@H]2c3cc(C(=O)N(C)C)n(Cc4ccc(C)c(F)c4F)c3C[C@H]2CN1C(=O)c1ccccc1`, the composite z-score in assay [1] is 0.821 and 0.859; in assay [3], 0.141 and 1.27; in assay [4], 0.106 and -0.0977; in [5], 0.72 and 0.653; in [6], 2.51 and 2.94; in assay [7], 0.289 and 0.612. In addition, the composite z-score in assay [8] is 0.998 and 1.34; in assay [9] it was -1.32 and -0.528; in [10], 0.201 and 1.18. The composite Z-score in assay [2] is 0.392 (inactive) and -0.26 (inactive).
Consider `C[C@@H](c1ccccc1)N1C(=O)[C@H]2[C@H]3[C@H](O)[C@H](O)CC(=O)[C@@H]3CC[C@H]2C1=O`, for which the composite z-score in assay [1] is 0.294; in [3] it was -0.0345; in assay [4], -0.0843; in assay [5], 0.149; in assay [6], 0.438; in assay [7], 0.727. Further, the composite z-score in [8] came out at 0.661; in [9], 0.433; in assay [10], 0.583. Besides, the composite Z-score in [2] was 0.28 (inactive).
Take `CCOC(=O)c1ccc(NC(=O)O[C@H]2[C@H](OC(=O)Nc3ccccc3)[C@H](OC(=O)Nc3ccccc3)[C@@H](OC)O[C@@H]2CO)cc1`: the composite z-score in [1] was 0.783 and 0.754; in [3], 0.583 and 0.228; in [4], 0.121 and -0.0858; in assay [5] it was 0.46 and 0.771; in assay [6] it was 2.66 and 2.3; in assay [7], 0.708 and 1.11. The composite z-score in [8] is 1.31 and 1.3; in [9], 0.292 and 0.142; in [10], 1.19 and 1.15. In assay [2], the composite Z-score was 1.13 (inactive) and 0.14 (inactive).
For the compound `CCOC(=O)[C@H](CC(C)C)NC(=O)CCC1CC(OC(=O)NCc2cccc3ccccc23)CC2(CCCC(COC(=O)NCc3ccccc3)O2)O1` (stereo not given in full), the composite z-score in assay [1] was -0.294; in assay [3], -0.155; in [4] it was -0.152; in [5], -0.3; in assay [6], 0.043; in [7], -0.384. For the same compound, the results for the composite z-score in assay [8], in [9] and in assay [10] were -0.903, -0.139 and -0.68, respectively. Moreover, the composite Z-score in assay [2] was -0.19 (inactive).
Take `C=CC[C@H](O)c1ccc(OCCO)cc1`: the composite z-score in [1] is 0.787 and -0.0212; in assay [3] it was -0.382 and -0.319; in assay [4], -0.169 and -0.296; in assay [5] it was 0.725 and 0.843; in assay [6], -0.263 and -1.45; in assay [7] it was -0.22 and -0.782. Besides, the composite z-score in assay [8] is -0.769 and -2.69; in assay [9], -0.978 and 0.193; in assay [10] it was -1.3 and -1.2. The composite Z-score in assay [2] was -0.745 (inactive) and 0.156 (inactive).
As for `C=CCN(CCCC)C(=O)C1N(c2ccc(CCO)cc2)C(=O)C2C(C(=O)O)C3C=CC21O3` (stereo not given), the composite z-score in [1] was -0.196 and -1.75; in assay [3] it was -0.454 and -0.477; in assay [4], 0.0039 and -0.14; in assay [5], 0.809 and 0.91; in assay [6], 0.253; in assay [7], -1.05 and -0.525. For the same compound, the composite z-score in [8] is -1.48 and -0.741; in assay [9], -3.26 and -3.79; in [10], -1.74 and -2.64. Also, in [2], the composite Z-score was -0.708 (inactive) and -0.319 (inactive).
With `C=CCN(C(=O)C(c1cccs1)N(C(=O)/C=C\C(=O)O)C(C)(C)CO)C(C)(C)C` (stereo not given), the composite z-score in assay [1] is 0.649 and 0.333; in [3], -0.289 and -0.358; in assay [4], -0.172 and -0.0728; in [5], 0.786 and 0.805; in [6] it was 0.414 and 0.831; in assay [7], -0.68 and 0.64. The composite z-score in assay [8] was 0.0206 and -0.225; in assay [9], -1.43 and -1.27; in assay [10], -0.625 and -0.54. In assay [2], the composite Z-score is -1.12 (inactive) and 0.108 (inactive).
Regarding `C#CCN1C(/C=C/c2ccccc2)C(=O)OC[C@H]1c1ccccc1` (stereo not given in full), the composite z-score in assay [1] was -0.147 and 0.723; in [3], -0.0766 and 0.228; in assay [4], -0.181 and -0.101; in assay [5], -0.114 and 0.493; in assay [6], 0.096 and 0.45; in assay [7], -0.317 and 0.0886. Moreover, the composite z-score in assay [8] was 0.224 and 0.889; in [9], 0.852 and -0.0756; in assay [10] it was -0.243 and 0.199. Further, in assay [2], the composite Z-score was -0.0965 (inactive) and 0.733 (inactive).
Take `C=CCN(C(=O)C(c1cccs1)N(CCOCCO)C(=O)/C=C\C(=O)O)c1ccc(OC)cc1` (stereo not given): the composite z-score in assay [1] was -0.625 and -1.25; in [3] it was -0.212 and -0.312; in [4] it was -0.14 and -0.126; in assay [5], -0.655 and -0.65; in assay [6], -0.718 and -1.36; in [7] it was 0.164 and -0.531. Moreover, the composite z-score in assay [8] was -1.75 and -1.35; in [9] it was -0.166 and -3.29; in assay [10], -0.337 and -2.28. Besides, the composite Z-score in assay [2] is 0.347 (inactive) and -0.659 (inactive).
In the case of `CCN1C(=O)[C@H]2[C@H]3[C@H](O)[C@H](O)CC(=NOC)[C@@H]3CC[C@H]2C1=O`, the composite z-score in [1] was -0.311; in assay [3], 0.0297; in [4], -0.0681; in assay [5] it was -0.317; in assay [6], -0.417; in assay [7], -0.375. Further, the composite z-score in assay [8] is -0.478; in [9], 0.508; in assay [10] it was -0.0569. Further, the composite Z-score in assay [2] is -0.791 (inactive).
